Results on seven molecules are retold here after PubChem BioAssay (NCATS).

Values joined by “and” are separate entries in the source; they are usually repeats but may differ in a detail not shown here. Equal entries are not always repeated. Inconclusive results are not listed. Active and inactive are the calls of the source. Unless noted, calls come from the whole dose curve; as a rule, active = well fitted curve in the direction sought with a large enough effect; inconclusive = small, poorly fitted or top-dose-only effect, or another doubt; inactive = no such curve, though single readings can be large; an effect the other way counts as inactive or inconclusive.

The nature of assay [1]: Cytometric Cell-Based qHTS for Inhibitors of the mTORC1 Signaling Pathway in MEF (Tsc2-/-, p53-/-) Cells (AID 2660).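 Note: percent of cells above a phospho-rpS6 to PI ratio cutoff in each well; series mostly up to about 38 µM.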 The method in brief:
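Tsc2-/-, p53-/- MEFs (empty vector) exposed to compound 24 h at 37 C, fixed, stained with Alexa-488 anti-phospho-rpS6 Ser235/236 and propidium iodide. Acumen laser scanning; phospho-S6/PI ratio thresholded against 7.5 nM rapamycin, reported as % positive cells.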
In general terms: qHTS replaces the single test concentration by a dilution series.

A short description of assay [2]: High Content Imaging Cell-Based qHTS for Inhibitors of the mTORC1 Signaling Pathway in MEF (Tsc2-/-, p53-/-) Cells (AID 2666). The method in brief: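 Phospho-rpS6 (Ser235/236) immunofluorescence, normalized and scored as % positive cells using rapamycin and DMSO controls, was read in empty-vector Tsc2-/-, p53-/- MEFs after 24 h compound exposure at 37 C; propidium iodide counted cells.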

The target in assay [3] is Ubiquitin carboxyl-terminal hydrolase 2 (Homo sapiens) (UniProt O75604). Briefly: qHTS Validation Assay for Inhibitors of Ubiquitin-specific Protease USP2a Using CHOP2 as the Reporter (AID 463106). The method in brief: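 USP2 core (10 nM final) was preincubated with compound 30 min at RT in pH 8.0 Tris/CaCl2/beta-ME/CHAPS buffer. Ub-CHOP2 and reporter substrate (25 nM final each) were then added, with fluorescence (Ex 485/Em 531) read after 60 min. Data were normalized to NEM full inhibition and fitted to concentration-response curves.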

Assay [4] deals with DNA polymerase III PolC-type (Bacillus subtilis (strain 168)) (UniProt P13267). Briefly: qHTS Validation Assay for the Inhibitors of DNA Replication in Gram-Positive Bacteria (AID 485295).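 Note: reconstituted holoenzyme with PolC plus beta clamp SSB and primase; PicoGreen fluorescence of double-stranded DNA made on primed circular M13 template; series mostly up to about 57 µM.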 The method in brief: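 Primed replication of single-stranded M13Gori by a four-protein B. subtilis holoenzyme is measured at room temperature. Double-stranded product is quantified by PicoGreen fluorescence after an EDTA stop; inhibition is scaled between DMSO and EDTA controls.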

The target of assay [5] is Tumor susceptibility gene 101 protein (Homo sapiens) (UniProt Q99816). Briefly: qHTS Validation Assay for Iinhibitors of HIV-1 Budding by Blocking the Interaction of PTAP/TSG101 (AID 485342; calls by dose curve). The method in brief: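 Fluorescence anisotropy measured PTAP-Tsg101 interaction. Final concentrations were 10 uM protein domain and 50 nM labeled peptide, equilibrated 20 min at room temperature.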

The nature of assay [6]: qHTS Validation Assay to Find Inhibitors of Chronic Active B-Cell Receptor Signaling (AID 485345; active = well fitted curve in the direction sought with a large enough effect in the main read-out, with a control signal flat, not every such curve was filed as active). In a few lines:
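TMD8 ABC-DLBCL cells stably carrying doxycycline-inducible IkappaBalpha–green luciferase fusion plus unfused red luciferase; compounds 46 uM to 3 nM, 4 h at 37C with doxycycline. Corrected green/red luminescence ratio normalized to 10 uM MG-132 and basal cell wells; curves fitted.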

The target in assay [7] is Beta-2 adrenergic receptor (Homo sapiens) (UniProt P07550). Briefly: qHTS validation assay of beta-arrestin-biased ligands of beta2-adrenergic receptor (AID 485366). The method in brief:
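Tango cells expressing recombinant beta2-AR and beta-arrestin with tTA-driven luciferase, in DMEM with 1% FBS. Compounds were titrated up to 46 microM for 18 hr at 37 degrees C. Luminescence was read 15 min after substrate; curves were fitted and class-assigned.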

The target of assay [8] is ATP-dependent 6-phosphofructokinase (Trypanosoma brucei brucei) (UniProt O15648). Briefly: qHTS Validation Assay to Find Inhibitors of T. brucei phosphofructokinase (AID 485368). Note: potency is the fitted concentration of half-maximal effect. The method in brief: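 Activity was read as ADP production by luminescence (ADP-Glo) after 45 min at room temperature. The enzyme was 1.25nM PFK in 0.1M TEA pH 8.0 with 0.5 mM F6P, 0.1mM ATP and 5 mM MgCl2. Compounds were titrated up to 57 uM and % activity normalized to no-enzyme and full-enzyme controls.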

Assay [9] is described as follows: Quantitative high throughput screen for delayed death inhibitors of the malarial parasite plastid, 96 hour incubation (AID 488745). Note: nearly all actives have a fitted effect of over 70% in size. Note: potency is the fitted concentration of half-maximal effect. In a few lines:
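Infected erythrocytes were added to compound in Albumax-supplemented RPMI 1640 at 0.1% parasitemia and 2% hematocrit (final), incubated 96 h at 37 C under 5% CO2, then luciferase reagent was added and luminescence measured.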

A short description of assay [10]: Quantitative high throughput screen for delayed death inhibitors of the malarial parasite plastid, 48 hour incubation (AID 488752). Note: nearly all actives have a fitted effect of over 65% in size. Note: potency is the fitted concentration of half-maximal effect. In a few lines:
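Readout is firefly luciferase luminescence from a reporter integrated into the parasite genome, with lower signal taken as inhibited growth. Infected red cells (0.1% parasitemia, 2% hematocrit final) are cultured with compound for one 48 h cycle at 37 C.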

Assay [11] concerns the target Thioredoxin reductase 1, cytoplasmic (Rattus norvegicus) (UniProt O89049). Briefly: qHTS Assay for Substrates of Mammalian Selenoprotein Thioredoxin Reductase 1 (TrxR1) (AID 488772).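 Note: NADPH fluorescence in the first read after selenite addition and not the 8 min delta; a drop in NADPH fluorescence below the no-compound background marks a TrxR1 substrate.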 Note: potency is the fitted concentration of half-maximal effect. The method in brief:
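Quantitative HTS in Tris-HCl buffer at pH 7.5 with EDTA and Tween-20, using rat TrxR1, 400 uM NADPH and 400 uM selenite (final). A fall in initial NADPH fluorescence relative to background marked substrate behaviour.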

Assay [12] has the same target. Briefly: qHTS Assay for Inhibitors of Mammalian Selenoprotein Thioredoxin Reductase 1 (TrxR1) (AID 488773). Note: nearly all actives have a fitted effect of over 40% in size. Note: potency is the fitted concentration of half-maximal effect. To be noted: Potency: inhibition. The method in brief: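 Steps: enzyme (90 nM) plus NADPH (400 uM final), 5 min at ~22 deg C; compound added, 15 min; selenite (400 uM final) added; fluorescence followed for 8 min. Concentration-response curves derived from the normalized delta values.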

The target of assay [13] is Flap endonuclease 1 (Homo sapiens) (UniProt P39748). Briefly: qHTS Validation Assay for the Inhibitors of Human Flap endonuclease 1 (FEN1) (AID 488816). Note: potency is the fitted concentration of half-maximal effect. In a few lines:
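Human FEN1 (10 nM) preincubated 15 min at room temperature with compounds, then flap DNA substrate added at 50 nM final. Fluorescence read at 0 and 15 min; concentration-response fitted with four-parameter Hill equation.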

Assay [14] deals with M-phase phosphoprotein 8 (Homo sapiens) (UniProt Q99549). Briefly: qHTS Validation Assay for Inhibitors for MPP8 Chromodomain Interactions with Methylated Histone Tails (AID 488949). Note: nearly all actives have a fitted effect of over 55% in size. Note: potency is the fitted concentration of half-maximal effect. In a few lines: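 Disruption of the preformed MPP8–trimethyl-H3K9 peptide complex (both 50 nM, 30 min, RT) is measured after 30 min compound exposure, using AlphaScreen proximity beads; aurintricarboxylic acid titration serves as plate control.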

Assay [15] addresses Chromobox protein homolog 1 (Homo sapiens) (UniProt P83916). Briefly: qHTS Validation Assay for Inhibitors of HP1-beta Chromodomain Interactions with Methylated Histone Tails (AID 488953). Note: nearly all actives have a fitted effect of over 50% in size. Note: potency is the fitted concentration of half-maximal effect. In a few lines:
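50 nM HP1-beta + 50 nM biotin-H3(1-18)K9me3, PBS pH 7.4, 0.01% Tween-20, 30 min RT; compound added, 30 min RT; AlphaScreen beads 10 ug/mL final, 30 min dark; luminescence read.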

A short description of assay [16]: High Content Imaging Cell-Based qHTS for Inhibitors of the mTORC1 Signaling Pathway in MEF Cells (AID 2667). Note: potency is the fitted concentration of half-maximal effect. In a few lines:
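WT MEFs (Tsc2-/-, p53-/- re-expressing Tsc2), in DMEM + 10% FBS, were treated with compound for 24 h at 37 C. Cells were then fixed and stained for phospho-rpS6 Ser235/236 with propidium iodide as cell count. Values are % positive cells, with thresholds set against rapamycin-treated cells.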

The nature of assay [17]: Validation screen for small molecules that induce DNA re-replication in MCF 10A normal breast cells (AID 463097). Note: nearly all actives have a fitted effect of over 60% in size. Note: potency is the fitted concentration of half-maximal effect. In a few lines: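 DNA re-replication was detected as a rise in nuclei with elevated Hoechst fluorescence after a 48 hr compound exposure of MCF 10A cells at 37 C.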
Assay [18] is described as follows: Cytometry Cell-Based qHTS for Inhibitors of the mTORC1 Signaling Pathway in MEF cells (AID 2668).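 Note: Tsc2-/- p53-/- mouse embryonic fibroblasts stably re-expressing wild-type Tsc2; percent cells positive for phospho-rpS6 Ser235/236 relative to propidium iodide stain; series mostly up to about 38 µM.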 In a few lines:
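Pathway inhibition in WT Tsc2-rescued Tsc2-/-, p53-/- MEFs is measured as the Alexa-488 phospho-rpS6 to propidium iodide intensity ratio after 24 hrs of compound at 37 degree Celsius. PI-stained cell number gives viability.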

Sequence of Tumor susceptibility gene 101 protein (Homo sapiens) (Q99816 whole entry, looked up, the tested form may be a part): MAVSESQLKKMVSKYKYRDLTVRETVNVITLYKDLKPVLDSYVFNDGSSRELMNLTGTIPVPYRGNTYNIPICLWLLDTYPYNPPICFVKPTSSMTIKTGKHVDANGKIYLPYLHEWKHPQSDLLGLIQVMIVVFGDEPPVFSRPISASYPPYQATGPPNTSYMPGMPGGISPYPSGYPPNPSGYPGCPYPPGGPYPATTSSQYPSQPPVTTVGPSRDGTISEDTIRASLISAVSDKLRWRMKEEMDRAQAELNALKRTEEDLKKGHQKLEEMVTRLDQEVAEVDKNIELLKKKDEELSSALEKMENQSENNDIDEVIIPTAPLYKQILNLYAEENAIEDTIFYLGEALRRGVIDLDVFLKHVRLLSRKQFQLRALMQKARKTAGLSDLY
Sequence of Beta-2 adrenergic receptor (Homo sapiens) (P07550 whole entry, looked up): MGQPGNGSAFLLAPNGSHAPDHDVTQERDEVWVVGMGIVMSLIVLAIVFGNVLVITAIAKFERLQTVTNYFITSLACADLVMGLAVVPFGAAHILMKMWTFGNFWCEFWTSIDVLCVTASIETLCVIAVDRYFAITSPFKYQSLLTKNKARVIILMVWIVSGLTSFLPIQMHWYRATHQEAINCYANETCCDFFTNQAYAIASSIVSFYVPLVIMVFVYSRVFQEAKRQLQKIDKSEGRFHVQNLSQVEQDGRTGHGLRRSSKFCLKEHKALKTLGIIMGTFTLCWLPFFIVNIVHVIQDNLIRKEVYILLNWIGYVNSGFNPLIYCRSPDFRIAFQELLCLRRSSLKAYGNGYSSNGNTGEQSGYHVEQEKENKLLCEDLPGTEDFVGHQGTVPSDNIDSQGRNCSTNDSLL
Sequence of DNA polymerase III PolC-type (Bacillus subtilis (strain 168)) (P13267 whole entry, looked up): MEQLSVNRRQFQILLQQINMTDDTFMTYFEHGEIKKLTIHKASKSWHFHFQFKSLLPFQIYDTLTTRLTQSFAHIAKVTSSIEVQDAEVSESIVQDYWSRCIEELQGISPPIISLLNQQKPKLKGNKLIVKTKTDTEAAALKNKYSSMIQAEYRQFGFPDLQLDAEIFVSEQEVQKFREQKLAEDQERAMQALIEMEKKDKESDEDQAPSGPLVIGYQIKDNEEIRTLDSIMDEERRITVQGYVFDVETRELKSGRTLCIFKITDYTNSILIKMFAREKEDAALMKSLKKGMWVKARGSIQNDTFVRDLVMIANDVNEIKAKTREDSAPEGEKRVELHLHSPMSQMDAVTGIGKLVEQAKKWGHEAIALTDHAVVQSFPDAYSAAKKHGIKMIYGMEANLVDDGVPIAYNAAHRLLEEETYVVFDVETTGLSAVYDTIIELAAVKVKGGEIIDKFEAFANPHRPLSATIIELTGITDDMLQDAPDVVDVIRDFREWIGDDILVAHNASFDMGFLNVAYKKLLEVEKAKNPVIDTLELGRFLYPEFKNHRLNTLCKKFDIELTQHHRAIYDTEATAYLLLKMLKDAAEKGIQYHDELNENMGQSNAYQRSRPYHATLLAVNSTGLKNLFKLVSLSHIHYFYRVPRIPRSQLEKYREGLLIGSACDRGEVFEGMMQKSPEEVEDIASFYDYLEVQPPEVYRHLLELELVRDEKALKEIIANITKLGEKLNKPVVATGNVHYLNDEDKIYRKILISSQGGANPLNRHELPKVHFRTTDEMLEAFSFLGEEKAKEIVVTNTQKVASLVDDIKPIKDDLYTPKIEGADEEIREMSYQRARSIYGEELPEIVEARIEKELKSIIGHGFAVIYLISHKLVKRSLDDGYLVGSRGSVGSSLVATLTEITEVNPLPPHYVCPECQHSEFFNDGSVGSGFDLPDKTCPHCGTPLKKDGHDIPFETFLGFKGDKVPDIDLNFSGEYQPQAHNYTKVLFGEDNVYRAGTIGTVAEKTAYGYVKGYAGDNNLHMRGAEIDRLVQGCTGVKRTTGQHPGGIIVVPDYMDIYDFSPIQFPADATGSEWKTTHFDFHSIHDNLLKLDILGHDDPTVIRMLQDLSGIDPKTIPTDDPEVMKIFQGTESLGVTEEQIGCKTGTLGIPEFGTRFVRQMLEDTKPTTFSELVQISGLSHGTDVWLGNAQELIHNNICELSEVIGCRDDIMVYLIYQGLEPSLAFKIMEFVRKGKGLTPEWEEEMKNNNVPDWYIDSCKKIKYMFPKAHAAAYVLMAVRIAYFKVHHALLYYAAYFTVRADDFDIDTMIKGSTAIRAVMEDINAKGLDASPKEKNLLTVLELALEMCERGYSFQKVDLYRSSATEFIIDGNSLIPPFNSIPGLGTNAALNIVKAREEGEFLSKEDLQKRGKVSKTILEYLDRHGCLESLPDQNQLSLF
Sequence of Thioredoxin reductase 1, cytoplasmic (Rattus norvegicus) (O89049 whole entry, looked up): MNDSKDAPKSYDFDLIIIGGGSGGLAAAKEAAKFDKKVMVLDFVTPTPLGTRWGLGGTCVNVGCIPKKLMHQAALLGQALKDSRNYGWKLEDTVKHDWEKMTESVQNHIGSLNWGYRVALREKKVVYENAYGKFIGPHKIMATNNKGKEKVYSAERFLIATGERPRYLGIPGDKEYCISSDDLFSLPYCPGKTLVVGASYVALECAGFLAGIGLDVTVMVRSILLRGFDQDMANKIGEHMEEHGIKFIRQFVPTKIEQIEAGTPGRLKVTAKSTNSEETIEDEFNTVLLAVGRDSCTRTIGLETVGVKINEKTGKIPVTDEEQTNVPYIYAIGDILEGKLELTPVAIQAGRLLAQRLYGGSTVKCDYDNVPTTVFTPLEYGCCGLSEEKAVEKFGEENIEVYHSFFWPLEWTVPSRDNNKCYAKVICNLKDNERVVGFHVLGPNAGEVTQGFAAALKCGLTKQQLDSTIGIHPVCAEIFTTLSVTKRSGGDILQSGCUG
Sequence of Chromobox protein homolog 1 (Homo sapiens) (P83916 whole entry, looked up): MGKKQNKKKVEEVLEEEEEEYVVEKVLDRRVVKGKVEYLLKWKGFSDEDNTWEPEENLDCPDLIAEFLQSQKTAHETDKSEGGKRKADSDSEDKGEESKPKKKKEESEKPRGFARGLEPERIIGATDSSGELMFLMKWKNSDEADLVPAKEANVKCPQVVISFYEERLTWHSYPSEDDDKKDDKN
Sequence of ATP-dependent 6-phosphofructokinase (Trypanosoma brucei brucei) (O15648 whole entry, looked up): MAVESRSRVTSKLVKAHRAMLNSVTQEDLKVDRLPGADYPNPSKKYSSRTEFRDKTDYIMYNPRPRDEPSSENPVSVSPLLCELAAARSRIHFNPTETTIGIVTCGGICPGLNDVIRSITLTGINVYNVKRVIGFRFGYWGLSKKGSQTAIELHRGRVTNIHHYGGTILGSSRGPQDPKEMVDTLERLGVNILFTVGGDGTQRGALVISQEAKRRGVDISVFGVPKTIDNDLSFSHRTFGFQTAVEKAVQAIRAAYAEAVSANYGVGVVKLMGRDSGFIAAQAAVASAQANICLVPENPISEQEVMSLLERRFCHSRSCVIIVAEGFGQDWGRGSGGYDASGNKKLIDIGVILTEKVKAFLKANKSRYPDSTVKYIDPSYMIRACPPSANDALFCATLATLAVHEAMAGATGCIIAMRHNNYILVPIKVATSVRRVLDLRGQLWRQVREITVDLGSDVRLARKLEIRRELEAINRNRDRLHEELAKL
Sequence of Ubiquitin carboxyl-terminal hydrolase 2 (Homo sapiens) (O75604 whole entry, looked up): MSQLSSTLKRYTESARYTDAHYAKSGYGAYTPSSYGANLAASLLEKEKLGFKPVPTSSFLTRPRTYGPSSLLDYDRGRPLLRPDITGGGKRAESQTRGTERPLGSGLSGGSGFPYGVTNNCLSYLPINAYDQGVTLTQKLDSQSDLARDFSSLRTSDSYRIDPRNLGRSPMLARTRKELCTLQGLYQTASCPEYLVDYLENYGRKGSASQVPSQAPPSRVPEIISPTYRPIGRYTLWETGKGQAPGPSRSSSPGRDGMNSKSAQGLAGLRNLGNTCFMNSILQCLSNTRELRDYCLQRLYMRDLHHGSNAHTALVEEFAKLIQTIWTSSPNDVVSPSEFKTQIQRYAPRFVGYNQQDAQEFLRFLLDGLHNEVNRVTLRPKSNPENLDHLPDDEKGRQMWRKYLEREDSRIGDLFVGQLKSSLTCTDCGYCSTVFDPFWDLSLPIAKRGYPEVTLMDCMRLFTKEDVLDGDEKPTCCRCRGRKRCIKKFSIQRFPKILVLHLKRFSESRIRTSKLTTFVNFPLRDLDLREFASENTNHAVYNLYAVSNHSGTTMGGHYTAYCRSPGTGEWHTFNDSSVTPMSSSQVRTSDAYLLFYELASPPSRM
Sequence of M-phase phosphoprotein 8 (Homo sapiens) (Q99549 whole entry, looked up): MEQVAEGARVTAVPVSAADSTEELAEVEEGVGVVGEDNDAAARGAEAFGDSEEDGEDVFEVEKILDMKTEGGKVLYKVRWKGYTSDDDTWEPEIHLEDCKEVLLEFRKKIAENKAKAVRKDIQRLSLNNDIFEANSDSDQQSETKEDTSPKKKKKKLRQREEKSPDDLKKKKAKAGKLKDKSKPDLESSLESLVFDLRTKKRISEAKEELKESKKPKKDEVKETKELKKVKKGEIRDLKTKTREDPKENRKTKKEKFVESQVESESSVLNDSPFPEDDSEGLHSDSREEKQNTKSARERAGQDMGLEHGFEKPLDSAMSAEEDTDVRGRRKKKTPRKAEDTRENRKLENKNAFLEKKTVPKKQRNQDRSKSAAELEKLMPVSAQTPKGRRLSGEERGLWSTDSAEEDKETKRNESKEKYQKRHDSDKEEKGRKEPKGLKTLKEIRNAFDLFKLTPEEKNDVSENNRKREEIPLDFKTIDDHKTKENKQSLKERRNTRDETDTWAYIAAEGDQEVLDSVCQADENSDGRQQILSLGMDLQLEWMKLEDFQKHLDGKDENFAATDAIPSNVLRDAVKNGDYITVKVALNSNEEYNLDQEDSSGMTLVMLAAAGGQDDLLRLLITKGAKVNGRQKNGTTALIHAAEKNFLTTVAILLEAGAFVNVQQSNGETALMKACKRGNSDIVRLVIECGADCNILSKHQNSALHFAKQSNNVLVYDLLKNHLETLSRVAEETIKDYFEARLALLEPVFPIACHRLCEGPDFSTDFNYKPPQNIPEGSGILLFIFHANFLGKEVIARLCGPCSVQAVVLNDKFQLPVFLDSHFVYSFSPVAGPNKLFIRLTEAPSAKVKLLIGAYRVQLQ

In the case of `CC(COc1ccc(/C=C/c2ccccc2)cc1)[N+](C)(C)C` (stereo not drawn), the molecule was called inactive in assay [1], in assay [5], in [6] and in assay [7]. For the same molecule, the Potency result in assay [2], in assay [3], in assay [4], in assay [8], in assay [11] and in assay [12] was “inactive” throughout. Also, the Potency result in [13], in [14] and in assay [15] was “inactive” in each case. The Potency in [9] is 2.08 µM (active); in [10], 3.29 µM (active).

With `O=C(Nc1ccccc1)c1cc([N+](=O)[O-])ccc1Cl`, the outcome in assay [1], in assay [5] and in assay [7] was inactive. Moreover, the Potency entry in assay [2], in assay [16], in assay [17], in [3], in assay [4] and in assay [8] was “inactive” each time. Also, the Potency result in [11], in [12], in [13], in [14] and in assay [15] was “inactive” each time.

On to `CCCCCCCCCCCCCCCCCC(=O)NCC(COP(=O)([O-])OCC[N+](C)(C)C)OCC` (stereo not drawn), for which the molecule was classed as inactive in assay [1], in [5] and in assay [7]. The Potency entry in [2], in assay [16], in assay [3], in assay [8], in assay [9] and in assay [10] was “inactive” in each case. For the same molecule, the Potency result in assay [11], in [13], in [14] and in assay [15] was “inactive” in each case. Also, the Potency in [17] is 1.12 µM (active).

Turning to `O=C1C(SCCO)=C(SCCO)C(=O)c2ccccc21`, the call in [1], in [5] and in assay [7] was inactive. Also, the Potency result in [2], in [3], in assay [4] and in assay [14] was “inactive” throughout. In addition, the Potency is 3.69 µM (active) in assay [16]; 3.98 µM (active) in [17]; 12 µM (active) in assay [8]; 16.8 µM (active) in [11]; 26.7 µM (active) in [12]; 10 µM (active) in assay [15].

Regarding `N#C/C(=C\c1c[nH]c2ccccc12)C(=O)c1ccc(O)c(O)c1`, the molecule was called inactive in [1], in assay [5] and in [7]. Moreover, the Potency entry in assay [2], in assay [16], in [17], in assay [3], in assay [9] and in assay [10] was “inactive” in each case. Further, the Potency result in [11] was “inactive”. In addition, the Potency is 4.23 µM (active) in [13]; 3.98 µM (active) and 8.44 µM (active) in assay [14]; 3.55 µM (active) in assay [15].

With `Cn1cc(C2=C(c3ccc(Cl)cc3Cl)C(=O)NC2=O)c2ccccc21`, the molecule was called inactive in assay [1], in [5] and in [7]. Besides, the Potency entry in assay [2], in assay [16], in assay [18], in assay [4], in [8] and in assay [9] was “inactive” throughout. The Potency entry in assay [10], in [11], in assay [12], in assay [13], in [14] and in assay [15] was “inactive” throughout.

Consider `CCCCC/C=C\CC(O)/C=C/c1cccc(CC(O)CCCCO)n1` (stereo not drawn), for which the call in [1], in [5] and in assay [7] was inactive. Further, the Potency entry in assay [2], in [16], in assay [17], in assay [3], in assay [4] and in [8] was “inactive” in each case. Further, the Potency entry in assay [10], in assay [11], in [13] and in [14] was “inactive” throughout. Besides, the Potency in assay [15] was 0.0075 µM (active).
